Assay outcomes: PubChem BioAssay, several laboratories
MPTP block = inhibitors of mitochondrial permeability transition pore; 1.4% of 360,000 active; isolated mouse mitochondria, Ca2+ swelling absorbance, 30 min; inhibition, % at 10 µM;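 active means inhibition of 50% or more, scaled per plate between neutral and stimulator controls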;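 further: 0% = DMSO wells given calcium and 100% = 1 mM EGTA wells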
Mdm2-MdmX inh = disrupts the human Mdm2-MdmX interaction; inhibition, % at 8 µM; 3% of 330,000 active; AID 485346; SaOS-2 split-luciferase Mdm2/MdmX complementation, luminescence; O15151+Q00987;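 active means inhibition of at least 50% at 8 µM in the primary screen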
Gli-Sufu antag = Gli-Sufu pathway antagonism; Sufu-KO-LIGHT fibroblasts, Gli luciferase reporter luminescence; inhibition, % at 5 µM; 0.74% of 340,000 active; AID 588413;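 active means inhibition above about 55%, limit read from the data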;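 further: 0% = DMSO-treated cells and 100% = wells with medium but no cells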
GRIN3A LBD mod = NR3A (human) ligand-binding domain modulation. NR3A LBD differential scanning fluorimetry, Tm shift; 0% = protein alone, 100% = glycine-bound protein. Tm shift relative to glycine control, % at 25 µM. 2.5% of 340,000 active. AID 1259313;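 active means melting temperature shift of at least 10% of the positive control shift, at one fixed dose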
CSC inhib = blocks cancer stem cells; cancer stem cell-like cells viability, luminescence; inhibition, % at 7.5 µM; 1.1% of 300,000 active; in the data active means inhibition above about 75%; tested in HMLE shEcad cells
Beta cell apopt = beta cell apoptosis inhibition; 0.8% of 300,000 active; protection from apoptosis, % (no concentration beside the values); INS-1E cytokine-induced death, ATP luminescence, 48 h; percent of positive-control rescue, neutral wells zero; AID 435005;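 active means Every replicate reaches about 75%, or at least half do and their mean reaches it too, limit read from the data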;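 further: 0% = cytokine-treated negative control wells and 100% = positive control rescue; higher means more ATP so stronger rescue from cytokine killing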
Gli antag conf = Gli-SUFU antagonism confirmation, single concentration; shares compounds with Gli-Sufu antag; Sufu-KO-LIGHT cells, Gli luciferase reporter, luminescence; inhibition, % at 5 µM; 40% of 2,500 active; AID 602428;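 active means mean inhibition at 5 µM reaching about 45%, limit read from the data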;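 further: plate controls were DMSO-treated cells for no effect and wells lacking cells for full effect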
Gli cytotox = cytotoxic in Gli-SUFU antagonist counter-screen; shares compounds with Gli-Sufu antag; AID 651994; Sufu-KO-LIGHT cells cytotoxicity, ATP luminescence; cytotoxicity, % at 5 µM; 32% of 2,500 active;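 active means mean cytotoxicity at 5 µM above about 25%, limit read from the data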;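 further: cells exposed to compound overnight for roughly 16 to 18 hours; plate controls were DMSO wells with cells for no effect and medium without cells for full effect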
Wnt3a cs = counter-screen for Gli-SUFU antagonists: Wnt3a reporter inhibition. shares compounds with Gli-Sufu antag. Wnt-LIGHT cells, Wnt3a-driven luciferase reporter, luminescence. inhibition, % at 6.25 µM. 20% of 2,500 active. AID 651995;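 active means mean inhibition above about 25%, limit read from the data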
MPTP counter = Rhodamine 123 counter-screen of mitochondrial pore hits; shares compounds with MPTP block; isolated mitochondria, membrane potential, Rhodamine 123 fluorescence; inhibition, % at 10 µM; 78% of 5,000 active; AID 624504; in the data active means inhibition above about 22%;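 further: 0% = DMSO vehicle and 100% = positive control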
Active calls of the source: *; · = no result shown. Rows were chosen to be rich in hits. Some 6.6% of all compounds tested hit in one or more screens of this group.

SMILES | MPTP block | Mdm2-MdmX inh | Gli-Sufu antag | GRIN3A LBD mod | CSC inhib | Beta cell apopt | Gli antag conf | Gli cytotox | Wnt3a cs | others
O=C(CSc1nnnn1C1CC2CCC1C2)Nc1ccnc2ccccc12 (stereo not drawn) | 98* | 37 | 83* | -1 | -1 | · | 85* | 35* | 6 | MPTP counter=101*
COc1cc(C[C@@H]2C(=O)OC[C@H]2Cc2ccc(OC)c(OC)c2)ccc1O | 92* | 6 | 66* | 3 | -8 | 67 | 57* | 32* | 32* | MPTP counter=80*
CCOc1ccc(N2CC(C(=O)Nc3cccc(S(=O)(=O)NC4=NCCC4)c3)CC2=O)cc1 (stereo not drawn) | 3 | -3 | -6 | -2 | 6 | 0 | · | · | ·
O=C(CSc1nc2ccccc2c(=O)n1-c1ccccc1)N1CCc2ccccc2C1 | 84* | 24 | 67* | -2 | 68 | 100* | 74* | 40* | 0 | MPTP counter=75*
CCS(=O)(=O)c1nc(S(=O)(=O)c2ccc(C)cc2)c(N2CCOCC2)s1 | 0 | 22 | 54 | -3 | 16 | 2 | 21 | 15 | 7
CC(C)Cn1c(N)c(C(=O)CSc2ncccn2)c(=O)n(C)c1=O | 0 | 25 | 5 | 0 | -8 | 2 | · | · | ·
COc1ccc(CC(C(=O)Nc2ccc(OC)cc2)c2nn[nH]n2)cc1 (stereo not drawn) | 0 | 6 | 1 | 2 | -36 | 1 | · | · | ·
CCOC(=O)C1CCCN(CCC(=O)Nc2ccc(C)cc2)C1 (stereo not drawn) | 1 | -7 | 7 | 1 | · | -5 | · | · | ·
Cc1sc2ncnc(NCC(O)c3ccc([N+](=O)[O-])cc3)c2c1C (stereo not drawn) | 92* | 7 | 68* | -4 | -7 | 79* | 71* | 30* | 7 | MPTP counter=91*
Cc1cc(C)c(S(=O)(=O)N2CCN(C(=O)c3ccc4c(c3)OCO4)CC2)c(C)c1 | 0 | 15 | 13 | 1 | -5 | 1 | · | · | ·
CN(C)c1ccc(CN(C(=O)COc2ccc(Br)cc2)C2CCS(=O)(=O)C2)cc1 (stereo not drawn) | 2 | 10 | -2 | 0 | -6 | 7 | · | · | ·
CC(C)CNc1nnnc2c1sc1nc(N3CCOCC3)c3c(c12)CC(C)(C)SC3 | 2 | 35 | -11 | -1 | -6 | 19 | · | · | ·
COC(=O)C[C@@H]1C=C[C@@H](NC(=O)CN(C)C)[C@@H](CO)O1 | -2 | · | · | · | · | · | · | · | ·
Cc1cccc(NC(=O)c2nc[nH]c2C(=O)N2CCC(C)CC2)c1 | -2 | 5 | -6 | 4 | -15 | -4 | · | · | ·
O=C(COC(=O)c1c2c(nc3ccccc13)CCCC2)Nc1ccc2c(c1)OCO2 | -3 | 41 | 2 | -1 | 13 | 9 | · | · | ·
CCOC(=O)C1=C(COC(=O)COc2ccccc2C(C)C)NC(=O)NC1C (stereo not drawn) | -1 | -2 | 0 | -1 | · | · | · | · | ·
C#CCOCCOCCOCCNc1nc(N2CCN(C(=O)CCCCCCCCCCNC(=O)Cn3cc(CCCCCN)nn3)CC2)nc(N2CCN(C(=O)CCCCCCCCCCNC(=O)[C@@H]([C@H](C)O)n3cc(C)nn3)CC2)n1 | -5 | 47 | 30 | 8 | 10 | -2 | · | · | ·
CN(C)C/C=C/C(O)(c1ccccc1)c1ccccc1 | 1 | 16 | 2 | 0 | · | · | · | · | ·
Cc1ccc(C(=O)Cc2ccccc2)c(O)c1 | 1 | · | -23 | -1 | · | · | · | · | ·
Cc1cc(C)c(C)c(S(=O)(=O)N2CCN(c3ncnc4ccccc34)CC2)c1C | 76* | 29 | 53 | -2 | 34 | 104* | 71* | 20 | 12 | MPTP counter=104*
COc1cccc(N2CC(=O)N(NC(=O)CSc3nc(C)cc(C)c3C#N)CC2=O)c1 | 12 | -27 | 20 | -7 | -6 | 1 | · | · | ·
CCCCN(CCCC)C(=O)CSc1nnc(-c2cc(OC)c(OC)c(OC)c2)o1 | 4 | 8 | 28 | -2 | · | 7 | · | · | ·
Cc1cc(=O)oc(C)c1C(=O)NCCN1CCOCC1 | 2 | 20 | 72* | 0 | -6 | -1 | 28 | -6 | 25*
COC(=O)c1c(C)oc2ccc(N(C(=O)c3ccncc3)S(=O)(=O)c3ccc(C)cc3C)cc12 | 62* | 33 | 61* | 1 | -10 | 100* | 49* | 27* | 36* | MPTP counter=29*
O=C(Nc1ccc2c(c1)CCC2)c1ccccc1Br | 4 | -188 | -114 | -1 | 2 | 7 | · | · | ·
SMILES | MPTP block | Mdm2-MdmX inh | Gli-Sufu antag | GRIN3A LBD mod | CSC inhib | Beta cell apopt | Gli antag conf | Gli cytotox | Wnt3a cs | others
CCc1nnc(NC(=O)CCN2C(=O)c3ccccc3C2=O)s1 | -1 | 4 | 1 | -2 | -9 | -1 | · | · | ·
COc1ccc(CNCCc2ccc(Cl)cc2)cc1OCc1ccccc1 | 86* | 38 | 53 | 1 | 45 | 40 | 29 | 6 | 5 | MPTP counter=84*
COC1=CC(=O)OC(c2cccc(C(F)(F)F)c2)C1 (stereo not drawn) | 0 | · | · | · | · | · | · | · | ·
CC1(C(=O)NS(=O)(=O)c2ccc(Cl)s2)CCN1C(=O)Cc1ccc(-c2ccccc2)cc1 (stereo not drawn) | 2 | · | · | · | · | · | · | · | ·
c1ccc(CC2CCN(c3ncnc4sccc34)CC2)cc1 | 100* | · | 66* | 1 | · | · | 70* | 33* | 35* | MPTP counter=98*
CCNS(=O)(=O)c1ccc(CCC(=O)Nc2ccc3c(c2)OCO3)cc1 | 0 | 12 | -15 | 1 | -12 | 2 | · | · | ·
Cc1ccc(S(=O)(=O)CCC(=O)NCCN2C(=O)S/C(=C\c3ccccc3)C2=O)cc1 | 10 | 5 | 5 | 0 | -17 | -10 | · | · | ·
CCC(C)Nc1nc(-c2ccc3c(c2)NC(=O)CO3)cs1 (stereo not drawn) | -6 | -1 | -6 | 1 | -15 | 7 | · | · | ·
O=C(NC1CCN(Cc2ccccc2)CC1)c1ccc(S(=O)(=O)NCc2ccco2)cc1 | 24 | 2 | 54 | 0 | 2 | 8 | 20 | 24 | -12
O=C(N/N=C/c1cc(Cl)ccc1O)c1ccc(Br)cc1 | 92* | · | 76* | 8 | 100* | 112* | 59* | 29* | 58* | MPTP counter=64*
CSCc1ccc(C(=O)Nc2cccc(C)c2C)cc1 | 3 | -64 | -36 | 9 | 1 | 1 | · | · | ·
CN(C)c1ncnc2c1ncn2[C@H]1CN(Cc2cccs2)C[C@@H](CO)O1 | -1 | · | · | · | · | · | · | · | ·
Cc1cccc(Cn2c(NC3CCCC3)nc3c2c(=O)[nH]c(=O)n3C)c1 | 0 | · | · | · | · | · | · | · | ·
Cc1cc(-c2ccc(C)c(S(=O)(=O)NCCCN3CCN(c4ccccc4F)CC3)c2)on1 | 72* | 22 | 56* | -9 | 13 | 29 | 39 | 13 | 0 | MPTP counter=85*
COC(=O)c1ccc(N2C(=O)CC(SCC(=O)Nc3ccc(OC)cc3)C2=O)cc1 (stereo not drawn) | 0 | -19 | 4 | 7 | 0 | -10 | · | · | ·
